Assay results reported in PubChem BioAssay (NCI).
This is part of a sample that, as a whole, favours compounds with a hit. Of some 83,000 tested, about 20% had one in any assay.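 Values shown are percent growth following 48 h exposure of cells in 96-well plates to a single concentration of compound; below 10 was considered active.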 Activity calls are given as the source filed them.

Each compound was assayed on U251 CNS (assay: NCI-60 one-dose screen, 48 h (100 = growth as untreated, 0 = no growth, -100 = all killed)). Conditions: 10 µM unless noted.
Experimental: Growth inhibition of the U251 human tumor cell line is measured as a screen for anti-cancer activity. Cells are grown in 96 well plates and exposed to the test compound for 48 hours. Compounds are tested at a single concentration, which is 10^-5 M for most compounds. The reported endpoint is percent growth (GI% or GIPRCNT), where numbers from 0 - 100% represent growth inhibition, and numbers from -100% - 0 represent cell death. For example, a value of 40 represents 60% growth inhibition. A value of 0 means no net growth occurred over the course of the experiment. A value of -40 indicates 40% of cells at the beginning of the experiment died by the end of the experiment. A value of -100 means all cells are dead at the end of the experiment.
NCI-60 Human Tumor Cell Lines Screen was performed using the standard one-dose NCI protocol, which is described in more detail at https://dtp.cancer.gov/discovery_development/nci-60/default.htm.
Compounds with GIPRCNT values below 10 were considered active. Activity score was based on GIPRCNT using the following formula: […]
Score is 0 for GIPRCNT values of 100 or above, 50 for GIPRCNT values of 0, and 100 for GIPRCNT values of -100.
With `CN(C)CCS(=O)(=O)Nc1cc(-c2ccc3ncc(C#N)c(Nc4ccc(F)c(Cl)c4)c3c2)cnc1Cl` the growth was -46.2% (active). In the case of `CN1CCN(Cc2ccc(NC(=O)c3cncc(C#Cc4cnccc4C#N)c3)cc2C(F)(F)F)CC1`, the growth is reported as 77.3% (inactive). In the case of `C/C(=C(/c1ccccc1)c1ccc(N2C(=O)c3cccc4c(N5CCN(C)CC5)ccc(c34)C2=O)cc1)c1ccccc1`, the growth is reported as 75.4% (inactive). With `CNC(=O)c1[nH]cc(-c2ccccc2)c1-c1cc(OC)c2c(c1OC)OCO2` the growth was 96% (inactive). In the case of `CCCCCCCCCCCCCCCCCCOc1ccccc1CCCOP(=O)(O)OCC[N+](C)(C)C`, the growth is reported as 39.4% (inactive). In the case of `CCOC(=O)c1cn2ncnc(Oc3ccc(NC(=O)NCCN4CCN(C)CC4)c(Cl)c3)c2c1C`, the growth is reported as 63.3% (inactive). For `CCOC(=O)C1=C(N)Oc2c(sc3c(C)cccc23)C1c1ccc(F)cc1` (stereo not given), the growth was 19.4% (inactive). `O=C1CCC(C(=O)NCCNCCNC(=O)C2CCC(=O)N2)N1` (stereo not given) was tested, and the growth was 97.7% (inactive). With `CN1CCN(CC(=O)N2c3cccc4cccc(c34)N(C(=O)CN3CCN(C)CC3)C2c2cn(-c3ccccc3)nc2-c2cccc([N+](=O)[O-])c2)CC1` the growth was -64.4% (active). `CC1=NN(c2ccc(S(=O)(=O)O)cc2)C(=O)C1N=Nc1ccc(-c2ccc(N=Nc3ccc(OS(=O)(=O)c4ccc(C)cc4)cc3)c(S(=O)(=O)O)c2)cc1` (stereo not given) was tested, and the growth was 96.2% (inactive). For `O=C(/C=C/c1sc(Cl)nc1Cl)c1ccc(Br)cc1`, the growth was 60.1% (inactive). In the case of `C[C@]12CC[C@@H]3c4cc(OC(F)F)c(OS(N)(=O)=O)cc4CC[C@H]3[C@@H]1CC[C@@H]2OS(N)(=O)=O`, the growth is reported as 33.1% (inactive). With `CC1Cc2ccccc2N1NC(=O)c1ccc(Cl)c(S(N)(=O)=O)c1` (stereo not given) the growth was 100% (inactive). In the case of `CC(=O)N1N=C(c2ccc(Nc3nc(Nc4ccc(F)cc4)nc(Nc4ccc(Cl)cc4)n3)cc2)CC1c1ccc(Cl)cc1` (stereo not given), the growth is reported as 94.7% (inactive). With `Cc1ccc(C(=O)N/N=C/c2cccc(Oc3ccccc3)c2)cn1` the growth was 58.9% (inactive). For `COc1ccc2sc3c(NCCO)nc4ccccc4c3c(=O)c2c1`, the growth was 93.1% (inactive). With `Oc1ccc(Cl)cc1Cc1cc(Cl)cc(Cl)c1O` the growth was 13% (inactive). In the case of `O=C(O)CCC(=O)Nc1nnc(-c2ccccc2)s1`, the growth is reported as 105% (inactive). For `S=C(c1cccs1)N1CCN(c2cccc(Cl)c2)CC1`, the growth was 93.7% (inactive). `O=S(=O)(Nc1ccc(-c2nc(-c3cccc(OCCN4CCOCC4)c3)c(-c3ccnc(Br)c3)[nH]2)cc1)c1ccccc1` was tested, and the growth was 35.2% (inactive). `O=C1c2cccc3cccc(c23)C(=O)N1N1C(=O)c2cccc3c(NC4CCCCC4)ccc(c23)C1=O` was tested, and the growth was 99.7% (inactive). In the case of `O=C(Nc1ccc(Cl)cc1F)c1ccccc1O`, the growth is reported as 34.6% (inactive). With `c1ccc2c(-c3nc(-c4c[nH]c5ccncc45)cs3)c[nH]c2c1` the growth was -14.9% (active). For `O=C(N/N=C/[C@H](O)[C@@H](O)[C@@H](O)[C@H](O)CO)c1ccc(NC(=O)c2cccnc2)cc1`, the growth was 102% (inactive). With `CCN(CC)c1ccc(C2=NN(C(C)=O)C(c3cc(OC)c(OC)c(OC)c3)C2)cc1` (stereo not given) the growth was 18.7% (inactive). For `O=C(CCN1C(=O)/C(=C/c2ccc(O)cc2)SC1=S)Nc1ccccc1`, the growth was 92.7% (inactive). In the case of `Cc1nc(/N=C(\N)NC(=O)Nc2ccccc2Cl)sc1C`, the growth is reported as 29.2% (inactive). With `CCCCCCNC(=O)Oc1ccc(/C(=C(\C)c2ccc(Cl)cc2)c2ccc(OCCN(CC)CC)cc2)cc1` the growth was 41.7% (inactive). `Cc1ccc(-c2nn(C)c(=O)c3noc(-c4ccc(C)cc4)c23)cc1` was tested, and the growth was 27.4% (inactive). In the case of `O=C(Nc1ccc(-c2nc(-c3cccc(OCCN4CCOCC4)c3)c(-c3ccnc(Br)c3)[nH]2)cc1)c1ccccc1`, the growth is reported as 8.84% (active). In the case of `COc1cccc(-c2nc(-c3ccc(NC(=O)c4ccccc4)cc3)[nH]c2-c2ccnc(Br)c2)c1`, the growth is reported as 30.7% (inactive). `COc1ccc(NC2=C(Br)C(=O)C(C)=C(C)C2=O)cc1` was tested, and the growth was 88.3% (inactive). For `Oc1c(I)cc(I)cc1CNCCCN(Cc1ccccn1)Cc1ccccn1`, the growth was -12.9% (active). With `C=C1CC[C@H](C(C)C)[C@@H]2[C@H]1[C@H]1CC(=C)[C@@H](O)CC[C@@](C)(O)[C@@H]2O1` the growth was 106% (inactive). In the case of `CCOC(=O)c1sc2ncc(-c3ccc(OC)cc3)n2c1C`, the growth is reported as 105% (inactive). With `Fc1cc2c(cc1Cl)N(c1ncnc3ccc(-c4cnc5cnccn45)cc13)CC2` the growth was 91.1% (inactive). For `NCCCNc1nc2ccccc2c2c(=O)c3cc(OC(F)(F)F)ccc3sc12`, the growth was -63% (active). In the case of `NCCCNc1nc2ccc(Cl)cc2c2c(=O)c3cc(F)ccc3sc12`, the growth is reported as 38.1% (inactive). `CN(C)c1ccc(/C=N\Nc2cc(=O)[nH]c3ccc(Cl)cc23)cc1` was tested, and the growth was 99.8% (inactive). `C=CCNc1ccc2c3c(cccc13)C(=O)N(N1C(=O)c3cccc4cccc(c34)C1=O)C2=O` was tested, and the growth was 95.4% (inactive).
